Screening results (PubChem BioAssay)
AMA1-RON2 inh = inhibitors of Plasmodium falciparum AMA1-RON2 interaction; AlphaScreen AMA1-biotinylated RON2 peptide binding; Potency, µM (series often up to 58.2 µM), inactives show at the highest dose activity change, negative = inhibition, actives largely listed as inhibitors; 360,000 tested, 0.2% active; AID 720542;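 further: 0% = vehicle wells and -100% = peptide control; nearly all actives have a fitted effect of over 45% in size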
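AMA1 (3D7) with his tag at 25 nM final met compounds first, then biotinylated RON2 peptide at 25 nM; detection used donor plus acceptor beads, 10 µg/mL apiece, read by AlphaScreen after 30 min at room temperature.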
Pf growth 48h = inhibits P. falciparum growth in the first generation, 48 h; P. falciparum luciferase growth in erythrocytes, 48 h; Potency, µM (series often up to 28.7 µM), for inactives: at the highest dose activity change, negative = inhibition, actives largely listed as inhibitors; 310,000 tested, 5.9% active; AID 504832; further: on the % scale 0 is the no-effect control and ±100 the full control effect
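Read-out is firefly luciferase luminescence from an integrated reporter in P. falciparum, so falling signal marks reduced parasite growth. Infected erythrocytes were at 2% hematocrit and 0.1% parasitemia (final) in Albumax-supplemented RPMI 1640.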
NS1 function inh = blocks influenza NS1 protein function | 270,000 tested, 0.4% active | Potency, µM (series often up to 46.1 µM), without a hit: at the top dose activity, positive = more growth | AID 2326; calls by dose curve; further: actives are rising curves; nearly all actives have a fitted effect of over 50% in size
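Growth recovery, yeast-based: influenza A NS1 expressed in S. cerevisiae causes slow growth, and suppressors are detected by OD600. The parent strain without NS1 is used as positive control.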
Pf growth 96h = P. falciparum growth inhibition at 96 hours; P. falciparum luciferase reporter growth, 96 h; AID 504834; 320,000 tested, 6.9% active; Potency, µM (series often up to 28.7 µM), inactives show top-dose activity change, negative = inhibition, most hits filed as inhibitors; further: on the % scale 0 is the no-effect control and ±100 the full control effect
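Plates of compound plus infected erythrocytes (2% hematocrit, 0.05% parasitemia final) incubate 96 hours, 37 C, 5% CO2. Detection reagent added; reduced luminescence from the parasites' luciferase reporter flags inhibition.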
Sm TGR inh = inhibitors of Schistosoma mansoni thioredoxin glutathione reductase; Q962Y6; AID 485364; Potency, µM (highest dose often 114 µM), without a hit: at the highest dose activity change, negative = inhibition, most hits filed as inhibitors; 360,000 tested, 3% active; purified TGR, DTNB reduction, TNB absorbance 405 nm; further: on the % scale 0 is the no-effect control and ±100 the full control effect; nearly all actives have a fitted effect of over 60% in size
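First, TGR (20 nM dispensed) and NADPH were mixed with compound. Second, a 15 min room-temperature incubation followed. Third, further NADPH and then DTNB were added to start the reaction. Finally, TNB absorbance was monitored kinetically.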
The depositor's hits bear a star; u = inconclusive; x = no result given; [ ] = another dose, or the depositor's remark. An excerpt weighted towards active compounds, which were near 11% of everything screened. Unless noted, the call rests on the fitted dose curve; in most records, active means well fitted curve in the direction sought with a large enough effect; inconclusive means small, poorly fitted or top-dose-only effect, or another doubt; inactive means no such curve, though single readings can be large; an effect the other way counts as inactive or inconclusive. Potency means the concentration at half of the fitted maximal effect.

SMILES	AMA1-RON2 inh	Pf growth 48h	NS1 function inh	Pf growth 96h	Sm TGR inh
CCOC(=O)c1[nH]c(CSc2nnnn2-c2ccccc2C)c(C(=O)OCC)c1C	40%	10µM*	-3%	u	-2%
CCOC(=O)C1C2C=CC3(CN(Cc4ccco4)C(=O)C13)O2 (centres undefined)	17%	-21%	13%	-9%[5.75 µM]	32µM*
COc1ccc(NC(=S)NN2C(C)CCCC2C)cc1 (centres undefined)	-2%	6%	-3%	-28%	4%
O=C(O)CN1C2=NCCCN2c2ccccc21	-7%	14%	-1%	27%	10%
CC(C)CCNC(=O)C1CC(c2ccc(C(F)(F)F)cc2)=NO1 (centres undefined)	26%	49%	0%	58%	0%
O=C(CSc1nnc(-c2ccccn2)n1Cc1ccco1)c1ccc(Cl)cc1	13%	-29%	-3%	x	20µM*
Cc1c(CCC(=O)O)c(=O)oc2cc3occ(-c4ccc(F)cc4)c3cc12	0%	-18%	-98%	x	8%
Cc1ccccc1Oc1cc(-n2ncc(Cl)c(Cl)c2=O)ncn1	-2%	u	-61%	-29%	2µM*
COCCNS(=O)(=O)c1ccc(C)c(C)c1C	1%	0%	3%	-1%	-2%
COCCNC(=O)CN(c1ccc(F)cc1)S(=O)(=O)c1ccc2c(c1)OCCO2	11%	0%	-2%	-20%	5%
Cc1ccc(Cl)cc1N1CCN(C(=O)COc2cc(=O)n(C)c3ccccc23)CC1	x	x	x	x	6%
c1ccc(CCNCCCOc2cccc3ccccc23)cc1	-23%	3%	-25%	1%	5%
Cc1ccc(-c2nnc3ccc(SCC(=O)NCc4ccco4)nn23)cc1	3%	-11%	1%	145%	50µM*
Cc1cc(C)c(O)c(-c2cc(C(=O)Nc3cccnc3)[nH]n2)c1	67%	2.9µM*	1%	2.9µM*	8%
COCCNC(=O)Cn1cc(/C=C(\C#N)C(=O)NC2CCCC2)c2ccccc21	u	4%	-5%	10µM*	-5%
COc1ccc(-n2nnc3c(=O)n(Cc4cc(C)ccc4C)cnc32)cc1	-3%	-19%	13%	5.2µM*	13%
Cc1cc(C)c2c(n1)nn1c(N3CCN(Cc4ccccc4)CC3)cc(C)nc21	13%	-16%	1%	x	u
CC(=O)NCCNC(=O)c1ccc(NC2=NC3CS(=O)(=O)CC3S2)cc1 (centres undefined)	19%	0%	4%	12%	0%
Oc1ccc(OCc2ccccc2)cc1	x	-27%[12.8 µM]	x	u	x
CC(C)(C)C1=C(C#N)C(c2ccc3c(c2)OCO3)C(C#N)=C(N)O1 (centres undefined)	-13%	u	-62%	u	2µM*
O=C(Nc1ccccc1)C1Cc2c(-c3ccco3)ccnc2O1 (centres undefined)	-9%	x	x	x	x
Cc1ccc(CNC(=O)Nc2ccc(OC(F)(F)F)cc2)n1C	10%	-18%	6%	6%	u
CCOc1ccc(NC(=O)C2CCC(CNc3c(N4CCC(C)CC4)c(=O)c3=O)CC2)cc1 (centres undefined)	13%	4.1µM*	3%	2.3µM*	-1%
COc1ccc(F)cc1CN1CCN(c2cc(C)nc3c4c(C)cc(C)nc4nn23)CC1	x	15µM*	-25%	u	-31%
COC(=O)C(Cc1ccc(O)cc1)NC(=O)c1ccc2c(c1)OCCO2 (centres undefined)	12%	200%	5%	202%	1%
SMILES	AMA1-RON2 inh	Pf growth 48h	NS1 function inh	Pf growth 96h	Sm TGR inh
O=C(c1c(F)cccc1F)N(Cc1cccs1)C1CCCC1	13%	-12%	-5%	31%	x
COc1ccc2[nH]c(=O)c(CN(Cc3ccccc3)Cc3nnnn3CC3CCCO3)cc2c1 (centres undefined)	14%	0%	-28%	6%[5.75 µM]	-32%
CCN(Cc1ccccc1)C(c1ccccn1)c1nnnn1C1CCCCC1 (centres undefined)	7%	12µM*	6%	-32%	-23%
Cc1ccc(C(=O)Nc2cccc(S(=O)(=O)N3CCCCC3)c2)cc1[N+](=O)[O-]	-9%	4.7µM*	x	8.3µM*	0%
COc1ccccc1N(CC(=O)NCc1ccco1)S(=O)(=O)c1ccc(C)cc1	-21%	-26%	-1%	69%	40µM*
CCC(C)(C)NC(=O)C(Sc1ccccc1)c1ccccc1 (centres undefined)	-4%	u	-6%	10µM*	5%
CCCCCC[n+]1c(-c2ccccc2)csc1Nc1ccccc1	-5%	3.3µM*	-32%	u	-16%
S=C(Nc1cccc(Cl)c1)NC1CC2CCCC(C1)N2C1CCCC1 (centres undefined)	-5%	3.3µM*	-3%	u	-14%
CCN(C(=O)c1cc2c(=O)n(CC)c3ccccc3c2s1)c1cccc(C(F)(F)F)c1	x	x	x	x	0%
O=C(O)c1cccc(COc2ccc(CO)cc2Cl)c1	0%	0.21µM*	0%	u	0%
CN(CC(=O)NC(=O)NCc1ccccc1)Cc1cccc(Cl)c1Cl	-7%	2%	-41%	37%	-1%
Cc1ccc(CS(=O)(=O)c2ncc(Cl)c(C(=O)Nc3nc4ccc(F)cc4s3)n2)cc1	x	x	x	x	-10%
CCOC(=O)Cn1c(C(F)(F)F)nc2nc(Cl)c(Cl)nc21	15%	x	-4%	x	x
CC1CCN(C(=O)CSc2ccc(-c3ccccc3)nn2)CC1	-2%	-12%	x	23%	20µM*
COc1ccc(OCCNc2cc(N3CCOCC3)ccc2[N+](=O)[O-])cc1	-16%	-15%	-24%	u	5%
O=c1c2ccccc2nc(/C=C/c2cccc(Br)c2)n1CCCO	6%	u	8%	13µM*	12%
O=C(COC(=O)Cc1ccc(F)cc1)NC1CCCCC1	5%[11.6 µM]	-8%	x	38%	1%
COc1cccc(CCc2nnc(CCC(=O)N(C)C3CC(C)(C)NC(C)(C)C3)o2)c1	12%	-2%	4%	7%	-19%
CCC(=O)Nc1ccccc1C(=O)N1CCOCC1	14%	20%	3%	u	29%
COc1ccc(S(=O)(=O)N2N=C(c3ccc(NS(C)(=O)=O)cc3)CC2c2ccco2)cc1 (centres undefined)	-9%	-22%	x	-10%	14µM*
Cc1cccc(C(=O)N2CCC(Cc3ccccc3)CC2)c1[N+](=O)[O-]	-6%	-1%	-13%	0.93µM*	-16%
CC(C)Cn1cnc2c1c(=O)n(CC(=O)Nc1ccc3c(c1)OCO3)c(=O)n2Cc1ccccc1	u	9.3µM*	-35%	10µM*	-9%
CCc1ccc(S(=O)(=O)N2CCCC(N3CCN(c4ccc(OC)cc4)CC3)C2)cc1 (centres undefined)	u	u	-6%	14%	-2%
CCCCOc1ccc(C(=O)Nc2ccc(N3CCN(C(=O)C(C)C)CC3)cc2)cc1	-22%	9.3µM*	2%	x	-16%
COc1ccc(-c2nc3ccccc3s2)cc1NC(=O)c1cccc([N+](=O)[O-])c1C	x	x	x	x	-1%
O=C(/C=C/c1ccc2c(c1)OCO2)c1ccco1	-23%	34%	10%	6.6µM*	-26%
